# Reference: PubChem BioAssay AID620 (Sanford-Burnham Center for Chemical Genomics, 2007)
# Among all 87,000 compounds or so, about 360 (0.41%) were called active. Only a selection was taken, and actives are over-represented in it overall. A number with no mark means an inactive call. Cut-off read from the data, not from the text of the source: active = cytotoxicity above about 50%; inactive = the rest.
# Assay: HT1080 cell viability loss – fluorescence readout (AID 620);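 note: cells exposed to compound overnight then 4 h with Alamar Blue; 0% = vehicle DMSO and 100% = killing control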
# Conditions: at 10 µM, stronger effect = higher value
row,Compound,cytotoxicity
1,CCCCNc1c(C(=O)OCC)c(=O)[nH]c2ccccc12,0.1%
2,CCCCOC(=O)Cn1c(=N)n(CCN2CCOCC2)c2ccccc21,-3.2%
3,c1ccc(Nc2ccccc2Nc2ccccn2)nc1,0.4%
4,O=c1c2cc(Br)ccc2nc2n1CCCCC2,-8.5%
5,CCN1CCN(Cc2nc3c(c(=O)[nH]c(=O)n3C)n2Cc2ccccc2Cl)CC1,4.2%
6,COC(=O)c1ccccc1NC(=O)CSc1nc(-c2ccco2)cc(C(F)(F)F)n1,52.3% (active)
7,O=C(OC(C(=O)NC1CCCC1)c1ccccn1)c1cccs1 (stereo unspecified),-10%
8,CCOC(=O)c1sc(Nc2ccccc2)nc1C,15%
9,CC(C)CCn1c(N)c(S(=O)(=O)c2cccs2)c2nc3ccccc3nc21,57% (active)
10,COc1ccc(NS(=O)(=O)c2cc(C)ccc2NC(=O)c2cc(C)oc2C)cc1,67.9% (active)
11,Nc1nc(SCc2ccc(Cl)cc2)ns1,-0.5%
12,COc1ccc(NC(=O)CCN2CCCCC2)cc1,9%
13,COc1ccc(C(=O)c2ccc(Cl)cc2)c2ccccc12,-14.8%
14,Cc1cccc(N(C(=O)Nc2ccccc2)C2=NCC(C)S2)c1 (stereo unspecified),-2.6%
15,O=C(CSc1nnc(-c2cccs2)o1)c1cccs1,25.4%
16,Cc1ccc(Cn2c(-n3nc(C)cc3C)nc3c2c(=O)[nH]c(=O)n3C)cc1,-7.9%
17,O=C1NC(c2cccs2)Nc2ccccc21 (stereo unspecified),10.2%
18,Cc1ccc(C2NC(=O)c3ccccc3N2)s1 (stereo unspecified),57.7% (active)
19,Fc1ccc(Br)cc1C1C=C(c2ccc(Br)s2)Nc2ncnn21 (stereo unspecified),62.6% (active)
20,Cc1noc(C)c1COc1ccc(C(=O)OCC(=O)N2CC(=O)Nc3ccccc32)cc1,-12.1%
21,CCOCCCNC(=O)c1ccc(OC)cc1,-2.5%
22,COC(=O)c1c(N)sc(C(C)=O)c1C,-8.8%
23,CCOc1ccccc1NC(=O)CSc1nnnn1-c1ccccc1,7.2%

row,Compound,cytotoxicity
1,O=C(CSc1nnc(COc2ccc(Cl)cc2)o1)N1CCN(c2ccccc2)CC1,1.3%
2,CCCS(=O)(=O)c1nnnn1-c1cccc(OC)c1,66.7% (active)
3,Cc1nn(Cc2n[nH]c(=S)n2Cc2ccccc2)c(C)c1Cl,-7%
4,Cn1c(/C=C/c2ccc([N+](=O)[O-])o2)nc2ccccc2c1=O,85.1% (active)
5,O=C1CCC(=O)N1c1ccccc1-c1ccccc1,-0.5%
6,COC(=O)N1[C@H](C)C=C[C@]1(Cc1ccccc1)C(=O)OC,-24.7%
7,COc1cc(C)c(Cl)cc1S(=O)(=O)n1cnc(C)c1,-1.4%
8,CC1CCCCN1CCn1c(=S)[nH]c2ncccc2c1=O (stereo unspecified),33.2%
9,Cc1cccc(C)c1NC(=O)CSc1nc(-c2ccco2)cc(C(F)(F)F)n1,3.3%
10,CCCc1nc2sc3ccccc3c(=O)c2c(=O)n1Cc1ccco1,21%
11,COc1ccc(NC(=O)c2cc(OC)c(OC)c(OC)c2)cn1,3.1%
12,CCOC(=O)c1ccc(NC(=O)c2c(C)[nH]c(C(=O)OCC)c2C)cc1,5.5%
13,COc1ccc(NC(=O)/C(Cl)=C(/Cl)S(=O)(=O)Cc2ccccc2)cn1,79.3% (active)
14,CN1Cc2cc(C(=O)c3ccccc3O)cnc2NC1=O,-10.1%
15,Cc1ccc(NC(=O)N(CCCN2CCOCC2)Cc2cc3cc4c(cc3[nH]c2=O)OCO4)cc1,-5.1%
16,COc1ccc2c(c1)Sc1ccccc1N2CCN(C)C,58.8% (active)
17,CC(C)c1cc(Nc2cccc(O)c2)cc(C(C)C)c1O,2%
18,CCOC(=O)c1ccccc1NS(=O)(=O)c1ccccc1,37%
19,COc1ccccc1N1CCN(Cc2nc(N)nc(Nc3ccc(C)cc3)n2)CC1,-2.7%
20,CCOc1ccccc1NC(=O)C(CC(C)C)NC(=O)C1CCC(C)CC1 (stereo unspecified),4.7%
21,COc1ccc(OCCCC(=O)Nc2nncs2)cc1,8.3%
22,O=C(OCn1ncc(Br)c(Br)c1=O)c1ccc(F)cc1,95.8% (active)
23,Nc1c(C(=O)NCc2ccc3c(c2)OCO3)c2nc3ccccc3nc2n1CCCN1CCOCC1,52.9% (active)
